Assay results reported in ChEMBL document CHEMBL4513216, “Probing the Open Global Health Chemical Diversity Library for Multistage-Active Starting Points for Next-Generation Antimalarials” (ACS Infect Dis, 2020).
In all, about 68,000 compounds went through this assay and about 2,700 (4%) showed an effect of 50% or more. The entries come from a sample that favours strong results as a whole.

Each compound was assayed on Plasmodium berghei (assay: Screen against P. berghei liver stage (PbLuc), transformed with Luciferase, at 2uM). Details: tested at 2 uM.
Format: functional, HepG2
`CC(=O)N1CCC2(CC1)CN(C(=O)c1cccc3[nH]ccc13)CCO2` showed an INHIBITION of 37.41%.
For `Cc1cnn(C2CCCN(C(=O)c3sccc3-n3cnnn3)C2)c1` (stereo not drawn), the INHIBITION was 51.21%.
`CCC[C@@H]1CN(Cc2cnc(-c3cccs3)nc2)C[C@H]1C(=O)O` showed an INHIBITION of -9.03%.
Work on `Cc1cnc(C(=O)N2CC[C@H]3C[C@@H](c4nc(C)cs4)O[C@@H]3C2)cn1` yielded an INHIBITION of 5.85%.
Compound `CCOC(=O)C1CCN(Cc2csc(-c3ccc(C)o3)n2)CC1` has an INHIBITION of -0.76%.
In the case of `c1ccc(CN2CCC(Cc3noc(C4CC4)n3)CC2)cc1`, the INHIBITION is reported as 17.33%.
`CC(C)c1noc(C[S+]([O-])CC(=O)Nc2cc(F)ccc2F)n1` (stereo not drawn) showed an INHIBITION of 12.35%.
`CCCN(CC(=O)OC)C(=O)c1sc(C)nc1C` was tested, and the INHIBITION was -1.29%.
Work on `COc1cn(-c2ccccc2)nc1C(=O)NCCN1CCCC(C)C1` (stereo not drawn) yielded an INHIBITION of 66.2%.
Compound `NC(=O)COc1ccc(CNCc2ccc(F)c(F)c2)cc1` has an INHIBITION of -52.95%.
Work on `COc1ccccc1OCCC(=O)N1CCCC1Cn1cc(C)cn1` (stereo not drawn) yielded an INHIBITION of -14.11%.
`CC(=O)N1CCOC(c2cncc(CCC(=O)N(C)C)n2)C1` (stereo not drawn) showed an INHIBITION of -26.69%.
With `Cc1noc(C)c1CS(=O)(=O)CC(=O)NCCc1cccs1` the INHIBITION was -49.96%.
Compound `CC(=O)c1cccc(NC(=O)Cn2nc(-c3cccs3)oc2=O)c1` has an INHIBITION of 51.94%.
With `CCn1cc(-c2cc(-c3ccn(C)c3)nc(N)c2C#N)cc1C#N` the INHIBITION was 17.19%.
For `CCc1csc(C2CCCN(C(=O)c3ccc(OC)nn3)C2)n1` (stereo not drawn), the INHIBITION was 11.18%.
In the case of `Cc1cc(C(=O)NCCC(=O)N2CCCc3ccccc32)no1`, the INHIBITION is reported as 12.39%.
Compound `CCN1CCN(C2CCN(Cc3noc(C)n3)CC2)C1=O` has an INHIBITION of 62.13%.
`O=C(Cc1ccccn1)N1CCc2nc(-c3cnccn3)nc(O)c2C1` showed an INHIBITION of 41.31%.
In the case of `CCOCC(=O)NCc1cc(C2CC2)n(C2CCCC2)n1`, the INHIBITION is reported as 6.9%.
`Cc1cnc2c(c1NCc1cccnc1)c(=O)n(C)c(=O)n2C` gave an INHIBITION of 63.23%.
`Cn1ccc(NC(=O)CN2C[C@@H]3CC[C@H]2CN(S(C)(=O)=O)C3)n1` was tested, and the INHIBITION was 48.21%.
`Cc1ccccc1[C@@H]1CN(Cc2c(C)noc2C)C[C@H]1C(=O)O` showed an INHIBITION of -18.65%.
`CS(=O)(=O)Cc1ccc(CNC(=O)N2CCC(C(N)=O)C2)cc1` (stereo not drawn) gave an INHIBITION of 31%.
Work on `COC(=O)C(C)(C)NC(=O)C1CC(=O)N(CC(F)(F)F)C1` (stereo not drawn) yielded an INHIBITION of 54.62%.
Compound `O=C(NC1CC1)[C@H]1CC[C@@H]2[C@@H](CCN2c2ncc(F)cn2)O1` has an INHIBITION of 1.07%.
Compound `O=C(NS(=O)(=O)c1cc(Cl)ccc1Cl)c1cccc2c1OCCO2` has an INHIBITION of -55.23%.
`Cc1csc(C2CCCN(C(=O)c3cccc4c3OCO4)C2)n1` (stereo not drawn) gave an INHIBITION of 57.11%.
Work on `O=C(Cc1n[nH]c2ccccc12)N1CCCC1Cn1cccn1` (stereo not drawn) yielded an INHIBITION of -36.73%.
`Cc1nc(CN2CCC23CCN(C(=O)c2ccco2)CC3)cs1` showed an INHIBITION of 30.15%.
`Cc1nc(N2CCCC2)nc2c1CCN(C(=O)CC1CC1)CC2` was tested, and the INHIBITION was -24.79%.
`O=S(=O)(NCC1(O)CCOCC1)c1c(F)cccc1F` gave an INHIBITION of 43.15%.
`O=C1CC(c2ccccc2)C2(CCN(Cc3nccs3)CC2)N1` (stereo not drawn) gave an INHIBITION of -4.2%.
Work on `CCN1CC[C@@]2(C(=O)N3CCOCC3)CCN(S(=O)(=O)CC)CC[C@@H]12` yielded an INHIBITION of 46.32%.
Work on `CCCN1CCN(C(=O)Cn2nc(C(F)(F)F)c(Br)c2C2CC2)CC1` yielded an INHIBITION of -3.36%.
`Cc1cccc(COC[C@@]23CCC[C@@H]2CN(S(=O)(=O)N(C)C)C3)n1` was tested, and the INHIBITION was 31.96%.
Work on `c1cncc(CN2CCC(c3ccc4c(c3)OCO4)CC2)c1` yielded an INHIBITION of 17.24%.
In the case of `Cc1cc(C(=O)N2C[C@@H]3COC[C@]3(CN(C)C)C2)c(C)o1`, the INHIBITION is reported as 39.57%.
`O=C(C1COCCO1)N1CCN(Cc2ccc3c(c2)CCO3)CC1` (stereo not drawn) showed an INHIBITION of 83.96%.
`c1ncc(-c2cn(CCSc3cnn[nH]3)nn2)cn1` showed an INHIBITION of 70.58%.
`CC1CN(CC(=O)N2CCOCC2)CCN1Cc1nccn1C` (stereo not drawn) was tested, and the INHIBITION was 66.27%.
`CCC(C)N1CCC2(CC1)CN(c1cncnc1)C(=O)CO2` (stereo not drawn) showed an INHIBITION of 51.55%.
`COCCN(Cc1cccc(OCCO)c1)Cc1ccccc1F` showed an INHIBITION of 58.42%.
For `Cc1cc(=O)[nH]c(=O)n1COCCOCc1ccccc1`, the INHIBITION was 30.48%.
`CSC1=Nc2c(cnn2-c2ccc(Cl)cc2)C2=NCCCN12` gave an INHIBITION of -4.43%.
Work on `O=C(CCCc1cn[nH]c1)N1C[C@@H](CN2CCCCCC2)[C@@H](CO)C1` yielded an INHIBITION of -5.41%.
With `CCOCC1c2c(ncn2C)CCN1C(=O)c1cscn1` (stereo not drawn) the INHIBITION was 16.78%.
Compound `COc1ccc(C(=O)N2CCC(Nc3cccnn3)CC2)c(OC)c1` has an INHIBITION of -51.92%.
Work on `Cc1ccccc1N1CCN(c2ccncn2)C(C)C1` (stereo not drawn) yielded an INHIBITION of -90.79%.
`NC(=O)COc1cccc(CN2CCCC2c2ccc[nH]2)c1` (stereo not drawn) showed an INHIBITION of -4.58%.
Work on `CC(C)(C)C(=O)N1CCC(n2cc(C3(O)CCCC3)nn2)CC1` yielded an INHIBITION of -21.47%.
With `COc1ncccc1CNCc1c(C(C)C)nn(C)c1N(C)C` the INHIBITION was 43.28%.
`c1csc(C2(NCc3csc(C4CC4)n3)CCCC2)n1` showed an INHIBITION of -56.92%.
With `CCN1C[C@H]2[C@@H](C1)N(C(=O)Cc1ccsc1)CC[C@H]2OC` the INHIBITION was 48.52%.
`COc1ccc(C)cc1CN(Cc1ncc(C)o1)C1CCN(C)C1` (stereo not drawn) gave an INHIBITION of -5.79%.
In the case of `CCc1nnc2n1CCN(C(=O)Cc1csc(-c3ccco3)n1)C2`, the INHIBITION is reported as -5.2%.
Work on `O=C([C@H]1C[C@@H]2CCN(c3cccc(F)c3)C[C@H]2O1)N1CCCC1` yielded an INHIBITION of 39.51%.
Work on `CCNc1ncc(C(=O)NCc2cccc(OC(F)(F)F)c2)cn1` yielded an INHIBITION of -15.83%.
Work on `CN(C)C1(CNc2nccc(C3CCCC3)n2)CCOCC1` yielded an INHIBITION of 1.1%.
Work on `CCCc1nnc(N2CCN(c3ccccc3OCC)CC2)o1` yielded an INHIBITION of -11.34%.
For `O=C(c1cccc(O)c1)N1CCN(Cc2nnc(C3CCC3)o2)CC1`, the INHIBITION was 1.41%.
Compound `CCS(=O)(=O)N1CCc2ccc(NC(=O)Nc3cccc(F)c3)cc21` has an INHIBITION of 78.93%.
`CCc1nc(NC(=O)NCCc2cccc(C)n2)nn1C` was tested, and the INHIBITION was 21.14%.
Work on `CC(C)(CNC(=O)Nc1nccs1)N1CCOCC1` yielded an INHIBITION of 64.2%.
With `CCC(CC)C(CNC(=O)Nc1cnn(CCOC)c1)N(C)C` (stereo not drawn) the INHIBITION was 66.11%.
`O=C1CO[C@@H]2CN(Cc3ccncc3)C[C@H]2N1Cc1ccncc1` gave an INHIBITION of 31.76%.
With `CC(C)NC(=O)N1CCOC2(CNC2)C1` the INHIBITION was 44.13%.
`CC(=O)N1CCC(C(=O)N2CCOC(CC3CCCCC3)C2)CC1` (stereo not drawn) gave an INHIBITION of 38.49%.
Work on `Cc1ccc(CNC(=O)Nc2nccs2)cn1` yielded an INHIBITION of -11.83%.
Compound `COCCNC(=O)CCNc1ccc(Cl)cn1` has an INHIBITION of 33.64%.
In the case of `Cc1cc(C)nc(NCCCC(=O)NCCn2ccc3ccccc32)n1`, the INHIBITION is reported as -12.76%.
`CN(Cc1cncs1)C1CCN(C(=O)OC(C)(C)C)CC1` was tested, and the INHIBITION was 12.83%.
Work on `Cc1nc(-c2cc(C(=O)O)co2)cs1` yielded an INHIBITION of 9.95%.
In the case of `Cc1ccc(NC2CCCN(C3Cc4ccccc4C3)C2)nn1` (stereo not drawn), the INHIBITION is reported as 3.91%.
For `CC(C)C1CN(C(=O)c2cc(F)cc3[nH]cnc23)CCS1` (stereo not drawn), the INHIBITION was 11.24%.
`O=C(c1ccc2ccccc2c1)C1CCCN(C(=O)Cn2cnnn2)C1` (stereo not drawn) showed an INHIBITION of 56.38%.
`CC(Cn1cccn1)NC(=O)NCCCN1CCCCCC1=O` (stereo not drawn) showed an INHIBITION of 48.37%.
`CCN(Cc1cc(=O)n2cc(Br)ccc2n1)C1CC1` gave an INHIBITION of -15.9%.
`Cc1cc(CN2CCN(CC3CC3)[C@@H]3CS(=O)(=O)C[C@@H]32)cc(C)c1O` showed an INHIBITION of 25.45%.
Work on `CCc1nc(C2CCCN2C(=O)CCc2nc(C(C)(C)C)no2)no1` (stereo not drawn) yielded an INHIBITION of 44.43%.
Compound `CNc1ncc(CN2CCC(CCc3ccccc3)CC2)cn1` has an INHIBITION of 49.87%.
`Cc1ccc(CN2CCC3(CC2)C(=O)NCCN3CC2CC2)o1` gave an INHIBITION of 8.62%.
With `c1csc(CN2CCCN(c3ccc(Cn4ccnc4)cn3)CC2)c1` the INHIBITION was 17.61%.
Compound `O=C(c1ccoc1)N1CCc2ncnc(NCc3ccccn3)c2CC1` has an INHIBITION of 1.01%.
`CCCc1nc(CNC2(c3nccs3)CCCC2)cs1` showed an INHIBITION of 58.68%.
`CCc1nnc2n1CCN(c1nc(C)cc(N(C)C)n1)C2` gave an INHIBITION of 62.51%.
Work on `CN(C)CCn1c2c(ccc1=O)CCN(C(=O)c1cccs1)CC2` yielded an INHIBITION of 53.27%.
`CC(C)c1nc(C2CCCN2Cc2ccon2)no1` (stereo not drawn) showed an INHIBITION of 56.02%.
In the case of `O=C(NCC1OCCc2cn(CC3CCOCC3)nc21)c1ccsc1` (stereo not drawn), the INHIBITION is reported as -40.44%.
With `CN1CCC(N(C)CCC(=O)N2CCC(Oc3ccc(Cl)cc3)CC2)C1` (stereo not drawn) the INHIBITION was 8.75%.
Work on `O=C1CN(c2ccc(CNC(=O)Nc3nccs3)cc2)CCN1` yielded an INHIBITION of 29.4%.
Compound `O=C(Nc1cccc(CNCc2cccs2)c1)C1CCCC1` has an INHIBITION of -5.15%.
`CCOc1ccc(SCCNS(=O)(=O)CC)cc1` gave an INHIBITION of 20.15%.
With `CN1CCN(C(=O)C2CCCN(c3cccnn3)C2)CC1` (stereo not drawn) the INHIBITION was 59.49%.
With `O=C(NCCN1CCOCC1)NCC(O)c1cccc(F)c1` (stereo not drawn) the INHIBITION was -27.69%.
`Cc1nc(C(=O)N2CCCC(c3nc(C(C)C)cs3)C2)c[nH]1` (stereo not drawn) showed an INHIBITION of 77.56%.
For `Cc1ccc(N2CC[C@@H]3CN(Cc4cc[nH]n4)C[C@@H]3C2)nn1`, the INHIBITION was 27.95%.
With `Cc1cccc(C(=O)N2C[C@@H](C)[C@@]3(CCN(c4ccsc4)C3=O)C2)n1` the INHIBITION was 15.44%.
`CO[C@@H]1CCN(C(=O)Cc2ccc(F)cc2)[C@@H]1Cc1cccnc1` was tested, and the INHIBITION was -16.75%.
Work on `Cn1ccc2c(C(=O)N3CCC(C(N)=O)CC3)cccc21` yielded an INHIBITION of 40.31%.
With `O=C(NCc1cccnc1-n1cncn1)c1cc(Cl)ccn1` the INHIBITION was 34%.
`COc1cccnc1NC(=O)c1ccc(COCC(F)(F)F)cc1` was tested, and the INHIBITION was -14.46%.
For `CC(C)(C)CCN1CCN(c2snc(Cl)c2C#N)CC1`, the INHIBITION was 58.29%.
